According to PubChem BioAssay:
The source made the active and inactive calls.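 The calls were made as follows, unless noted: active = normalized viability below 100% at a tested concentration; inactive = the rest.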

Tests used:
[1] = liver-stage malaria parasite load reduction – cell-based, known kinase inhibitor set, luminescence, hepatoma host viability (AID 624392; call rule not given here;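 also: infected cells incubated roughly two days before readout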); settings: Plasmodium liver stage in hepatoma cells, luciferase luminescence, concentration not given here; liver cell % of control: measured here: host liver cell viability; parasite % of control: stronger effect = lower value
[2] = altered dexamethasone sensitivity, NF-kB reporter, cell-based, luciferase, IL-1B stimulus (AID 624486; call rule not given here;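 as to percent of negative control (+Dex): 100% = mean signal of vehicle control wells on the plate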); settings: IL-1B + dexamethasone, luminescence; percent of negative control (+Dex): actives lie on both sides, concentration not given here; z-score: measured here: IL-1B alone, no Dex
[3] = C. elegans survival during P. aeruginosa infection – whole organism (AID 651566; call rule not given here;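 also: tested at 14 µM; sign flipped so higher z means a lower ratio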); settings: C. elegans killed by P. aeruginosa, survival ratio
[4] = pro-inflammatory signaling induction in mouse macrophages – cell-based, murine, luminescence (AID 652131; call rule not given here); settings: murine macrophage pro-inflammatory reporter, stronger effect = higher value
[5] = MELAS cybrid and Rieske KO viability enhancers – cell-based, MELAS cybrids, Rieske KO mouse fibroblasts, CellTiter-Glo, primary screen (AID 1508586;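 active = mean z-score across replicates of 1.96 or higher in either the MELAS or the Rieske mutant cell line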;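 also: z relative to plate mean and SD of compound and empty wells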); settings: low glucose
[6] = drug combination growth inhibition, ovarian cancer – cell-based, oncology-focused library, rucaparib conditional, profiling panel (AID 1508598); settings: patient-derived ovarian cancer cells, CellTiter-Glo viability, 144 h, stronger effect = lower value
[7] = galactose survival enhancers in mitochondrial complex I cybrids – cell-based, galactose medium, ATP luminescence, primary screen (AID 1645843;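 active = z-score of at least 1.8 in each of two replicates, scored against plate mean and spread of sample wells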;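 also: positive z means more ATP and so rescue of galactose-driven cybrid death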); settings: complex I mutant cybrid cells, 72 h, stronger effect = higher value
[8] = biological target: NAD(+) hydrolase SARM1 (Homo sapiens) (UniProt Q6SZW1); test: blocking NAD cleavage by SARM1 SAM-TIR – cell lysate, NAD-Glo luminescence (AID 1508614;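 active = compound whose remaining NAD level is above about 45 nM, limit read from the data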;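 also: higher remaining NAD means stronger inhibition of SARM1 NADase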); settings: SAM-TIR HEK293T lysate NADase, at 1 µM, stronger effect = higher value
[9] = MELAS cybrid survival, CellTiter-Glo 48 h, stronger effect = higher value
[10] = Rieske KO mouse fibroblast survival, CellTiter-Glo 72 h
[11] = at 0.000305 µM, OCI-C5x cells, with rucaparib 10 µM, 100% = cells with rucaparib alone
[12] = at 0.000305 µM, OCI-C5x cells, without rucaparib
[13] = at 0.000305 µM, OCI-P5x cells, with rucaparib 20 µM, 100% = cells with rucaparib alone
[14] = at 0.000305 µM, OCI-P5x cells, without rucaparib
[15] = at 0.00122 µM, OCI-C5x cells, with rucaparib 10 µM, 100% = cells with rucaparib alone
[16] = at 0.00122 µM, OCI-C5x cells, without rucaparib
[17] = at 0.00122 µM, OCI-P5x cells, with rucaparib 20 µM, 100% = cells with rucaparib alone
[18] = at 0.00122 µM, OCI-P5x cells, without rucaparib
[19] = at 0.00488 µM, OCI-C5x cells, with rucaparib 10 µM, 100% = cells with rucaparib alone
[20] = at 0.00488 µM, OCI-C5x cells, without rucaparib
[21] = at 0.00488 µM, OCI-P5x cells, with rucaparib 20 µM, 100% = cells with rucaparib alone
[22] = at 0.00488 µM, OCI-P5x cells, without rucaparib
[23] = at 0.0195 µM, OCI-C5x cells, with rucaparib 10 µM, 100% = cells with rucaparib alone
[24] = at 0.0195 µM, OCI-C5x cells, without rucaparib
[25] = at 0.0195 µM, OCI-P5x cells, with rucaparib 20 µM, 100% = cells with rucaparib alone
[26] = at 0.0195 µM, OCI-P5x cells, without rucaparib
[27] = at 0.0781 µM, OCI-C5x cells, with rucaparib 10 µM, 100% = cells with rucaparib alone
[28] = at 0.0781 µM, OCI-C5x cells, without rucaparib
[29] = at 0.0781 µM, OCI-P5x cells, with rucaparib 20 µM, 100% = cells with rucaparib alone
[30] = at 0.0781 µM, OCI-P5x cells, without rucaparib
[31] = at 0.313 µM, OCI-C5x cells, with rucaparib 10 µM, 100% = cells with rucaparib alone
[32] = at 0.313 µM, OCI-C5x cells, without rucaparib
[33] = at 0.313 µM, OCI-P5x cells, with rucaparib 20 µM, 100% = cells with rucaparib alone
[34] = at 0.313 µM, OCI-P5x cells, without rucaparib
[35] = at 1.25 µM, OCI-C5x cells, with rucaparib 10 µM, 100% = cells with rucaparib alone
[36] = at 1.25 µM, OCI-C5x cells, without rucaparib
[37] = at 1.25 µM, OCI-P5x cells, with rucaparib 20 µM, 100% = cells with rucaparib alone
[38] = at 1.25 µM, OCI-P5x cells, without rucaparib
[39] = at 5 µM, OCI-C5x cells, with rucaparib 10 µM, 100% = cells with rucaparib alone
[40] = at 5 µM, OCI-C5x cells, without rucaparib
[41] = at 5 µM, OCI-P5x cells, with rucaparib 20 µM, 100% = cells with rucaparib alone
[42] = at 5 µM, OCI-P5x cells, without rucaparib

Sequence of NAD(+) hydrolase SARM1 (Homo sapiens) (Q6SZW1 whole entry, looked up): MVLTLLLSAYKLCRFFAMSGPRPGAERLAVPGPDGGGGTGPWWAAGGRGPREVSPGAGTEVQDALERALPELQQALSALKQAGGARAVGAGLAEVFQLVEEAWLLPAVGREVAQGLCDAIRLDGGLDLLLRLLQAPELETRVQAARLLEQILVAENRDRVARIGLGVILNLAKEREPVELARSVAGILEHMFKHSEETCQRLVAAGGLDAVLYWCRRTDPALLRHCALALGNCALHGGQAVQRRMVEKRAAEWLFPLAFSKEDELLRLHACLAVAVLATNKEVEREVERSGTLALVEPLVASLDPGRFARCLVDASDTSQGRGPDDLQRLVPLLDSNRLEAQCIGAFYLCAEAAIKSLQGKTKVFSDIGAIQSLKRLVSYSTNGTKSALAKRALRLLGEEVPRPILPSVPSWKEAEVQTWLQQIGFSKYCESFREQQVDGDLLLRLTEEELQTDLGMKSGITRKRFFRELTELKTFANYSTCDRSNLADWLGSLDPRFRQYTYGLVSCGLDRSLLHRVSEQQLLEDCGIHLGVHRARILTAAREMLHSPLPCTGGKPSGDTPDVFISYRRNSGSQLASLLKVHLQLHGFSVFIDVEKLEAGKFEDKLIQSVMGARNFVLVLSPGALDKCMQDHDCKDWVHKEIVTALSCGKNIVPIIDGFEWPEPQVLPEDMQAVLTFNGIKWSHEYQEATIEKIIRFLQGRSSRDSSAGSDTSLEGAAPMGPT

NC(=O)c1cc(-c2ccc(F)cc2)cc(-c2ccncc2)c1N
0.27: z-score [2]
0.289: z-score [5, 10]
110%: liver cell % of control [1]
inactive: parasite % of control [1] 93.1% | percent of negative control (+Dex) [2] 92.5% | z-score [3] 0.64 | z-score [4] -0.928 | z-score [5, 9] -0.833

COc1cccc2c1C(=O)c1c(O)c3c(c(O)c1C2=O)C[C@@](O)(C(=O)CO)C[C@H]3O[C@H]1C[C@H](N)[C@@H](O)[C@H](C)O1
inactive: viability [6, 11] 101% | viability [6, 12] 108% | viability [6, 13] 107% | viability [6, 14] 105% | viability [6, 16] 106% | viability [6, 17] 103% | viability [6, 18] 106% | viability [6, 21] 106% | viability [6, 27] 103%
active: viability [6, 15] 94.3% | viability [6, 19] 90.6% | viability [6, 20] 95.4% | viability [6, 22] 97.5% | viability [6, 23] 78.4% | viability [6, 24] 75.5% | viability [6, 25] 92% | viability [6, 26] 54.5% | viability [6, 28] 83.9% | viability [6, 29] 54% | viability [6, 30] 30.8% | viability [6, 31] 37.5% | viability [6, 32] 43.3% | viability [6, 33] 45.3% | viability [6, 34] 15.5% | viability [6, 35] 15.6% | viability [6, 36] 31.1% | viability [6, 37] 11.7% | viability [6, 38] 10.8% | viability [6, 39] 8.09% | viability [6, 40] 2.52% | viability [6, 41] 3.69% | viability [6, 42] 5.43%

CC(C)NS(=O)(=O)c1cc(NCc2cnn(C)c2)cc(C(=O)NCc2cn3ccccc3n2)c1
inactive: z-score [5, 9] -0.615 | z-score [7] 1.27
-0.511: z-score [5, 10]

Nc1nonc1-c1nc2cnccc2n1C1CC1
-0.585: z-score [5, 10]
-5.63: z-score [2]
86.3%: liver cell % of control [1]
inactive: parasite % of control [1] 247% | z-score [3] -0.345 | z-score [4] -0.857 | z-score [5, 9] -0.391
active: percent of negative control (+Dex) [2] 45%

COc1cccc(Nc2nccc(-c3cnn4ncccc34)n2)c1
active: percent of negative control (+Dex) [2] 3%
inactive: parasite % of control [1] 13.4% | z-score [3] 0.695 | z-score [4] -1.68 | z-score [5, 9] 0.875
85.6%: liver cell % of control [1]
-9.21: z-score [2]
1.18: z-score [5, 10]

CN(C)C1CCN(C(=O)c2cc(-c3ccccc3)cc(S(=O)(=O)N3CCSCC3)c2)C1 (centres undefined)
0.00446: z-score [5, 10]
inactive: z-score [5, 9] 0.666 | z-score [7] 0.465

COc1cccc(-n2ncc3c(N/N=C/c4ccc(S(C)(=O)=O)cc4)ncnc32)c1
107%: liver cell % of control [1]
-0.0857: z-score [5, 10]
active: percent of negative control (+Dex) [2] 136%
inactive: parasite % of control [1] 26.1% | z-score [3] -1.31 | z-score [4] -0.723 | z-score [5, 9] 1.75
0.965: z-score [2]

CCCCCCCCCC(=O)N[C@@H](Cc1c[nH]c2ccccc12)C(=O)N[C@@H](CC(N)=O)C(=O)N[C@@H](CC(=O)O)C(=O)N[C@@H]1C(=O)NCC(=O)N[C@@H](CCCN)C(=O)N[C@@H](CC(=O)O)C(=O)N[C@H](C)C(=O)N[C@@H](CC(=O)O)C(=O)NCC(=O)N[C@H](CO)C(=O)N[C@@H]([C@H](C)CC(=O)O)C(=O)N[C@@H](CC(=O)c2ccccc2N)C(=O)O[C@@H]1C
inactive: remaining NAD [8] 10 nM

CC1(C)C=C(CN2C/C(=C/c3ccc(F)cc3)C(=O)/C(=C/c3ccc(F)cc3)C2)C(C)(C)N1O
active: viability [6, 13] 90.6% | viability [6, 14] 90.1% | viability [6, 17] 80% | viability [6, 18] 81.9% | viability [6, 21] 74.5% | viability [6, 22] 83.8% | viability [6, 25] 71% | viability [6, 26] 81.9% | viability [6, 33] 96.7% | viability [6, 41] 55.9% | viability [6, 42] 97.4%
inactive: viability [6, 11] 136% | viability [6, 12] 110% | viability [6, 15] 117% | viability [6, 16] 106% | viability [6, 19] 131% | viability [6, 20] 112% | viability [6, 23] 127% | viability [6, 24] 112% | viability [6, 27] 124% | viability [6, 28] 117% | viability [6, 29] 102% | viability [6, 30] 106% | viability [6, 31] 125% | viability [6, 32] 109% | viability [6, 34] 103% | viability [6, 35] 127% | viability [6, 36] 118% | viability [6, 37] 102% | viability [6, 38] 105% | viability [6, 39] 124% | viability [6, 40] 115%

CCCCCCCCCC(=O)N[C@H]1[C@H](Oc2c3cc4cc2Oc2ccc(cc2Cl)[C@@H](O[C@@H]2O[C@H](CO)[C@@H](O)[C@H](O)[C@H]2NC(C)=O)[C@@H]2NC(=O)[C@H](NC(=O)[C@@H]4NC(=O)[C@H]4NC(=O)[C@@H](Cc5ccc(c(Cl)c5)O3)NC(=O)[C@@H](N)c3ccc(O)c(c3)Oc3cc(O)cc4c3)c3ccc(O)c(c3)-c3c(OC4O[C@H](CO)[C@@H](O)[C@H](O)[C@@H]4O)cc(O)cc3[C@@H](C(=O)O)NC2=O)O[C@H](CO)[C@@H](O)[C@@H]1O (some centres undefined)
inactive: remaining NAD [8] 10 nM

Nc1ncn([C@@H]2O[C@H](CO)[C@@H](O)[C@@H]2O)c(=O)n1
inactive: viability [6, 11] 104% | viability [6, 12] 128% | viability [6, 13] 103% | viability [6, 14] 125% | viability [6, 15] 108% | viability [6, 16] 132% | viability [6, 17] 102% | viability [6, 18] 123% | viability [6, 19] 114% | viability [6, 20] 122% | viability [6, 21] 102% | viability [6, 22] 116% | viability [6, 23] 114% | viability [6, 24] 129% | viability [6, 25] 110% | viability [6, 26] 119% | viability [6, 27] 117% | viability [6, 28] 119% | viability [6, 29] 110% | viability [6, 30] 122% | viability [6, 31] 112% | viability [6, 32] 124% | viability [6, 33] 114% | viability [6, 34] 122% | viability [6, 35] 110% | viability [6, 36] 123% | viability [6, 37] 105% | viability [6, 38] 111% | viability [6, 39] 107% | viability [6, 40] 109%
